Source: the supplement of paper PMC9262897, “Low-cost anti-mycobacterial drug discovery using engineered E. coli” (Nature Communications, 2022)
Structures can show the parent of a compound that is named as a salt. ± gives the standard deviation of the averaged measurements.

Tests used:
Assay in all cases: growth (OD600 after 10 h); higher = more growth (less inhibition)
[1] = tested on: E. coli TESEC Alr+ wild-type control; conditions: compound 0.1 mM; raw OD600 reference: median of DMSO wells 0.241, cell-free background 0.041
Experimental: (§1)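 TESEC Mtb Alr E. coli, or the Alr+ wild-type control, in 384-well plates with Prestwick library compounds at 0.1 mM and 1% DMSO, across arabinose induction levels of 1E3 to 1E7 nM. Growth is read as OD600 after 10 h at 37 °C in triplicate biological replicates.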

E. coli TESEC Mtb Alr [2] = conditions: compound 0.1 mM
Experimental: as §1

E. coli TESEC Mtb Asd = conditions: compound 0.1 mM
Experimental: (§2)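 TESEC E. coli strains in which the native enzyme is deleted and replaced by arabinose-inducible Mtb Asd, DapB, CysH or TrpD, each grown in its selective medium. Strains were screened against the Prestwick library at 0.1 mM and 1% DMSO in 384-well format at low and high arabinose induction. Growth is read as OD600 after 10 h in triplicate.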

E. coli TESEC Mtb DapB = conditions: compound 0.1 mM
Experimental: as §2

E. coli TESEC Mtb Alr [3] = conditions: compound 0.1 mM; remark: listed apart in the source
Experimental: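 TESEC Mtb Alr E. coli (ΔaraC ΔtolC ΔentC Δalr ΔdadX, arabinose-inducible Mtb Alr) or the Alr+ wild-type control strain, grown in defined M9-fructose medium without D-alanine in 96-well plates with Prestwick library compounds at 0.1 mM and 1% DMSO. Low Alr induction is 0.1 µM arabinose and high induction is 10 mM arabinose.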

[4] = arabinose 1000 nM, raw OD600 reference: median of DMSO wells 0.294, cell-free background 0.041
[5] = arabinose 10000 nM, raw OD600 reference: median of DMSO wells 0.264, cell-free background 0.041
[6] = arabinose 100000 nM, raw OD600 reference: median of DMSO wells 0.201, cell-free background 0.041
[7] = arabinose 1000000 nM, raw OD600 reference: median of DMSO wells 0.193, cell-free background 0.041
[8] = arabinose 10000000 nM, raw OD600 reference: median of DMSO wells 0.146, cell-free background 0.041
[9] = arabinose induction (level): High, raw OD600 reference: median of DMSO wells 0.331, cell-free background 0.041
[10] = arabinose induction (level): Low, raw OD600 reference: median of DMSO wells 0.417, cell-free background 0.041
[11] = arabinose induction (level): High, raw OD600 reference: median of DMSO wells […], cell-free background 0.041
[12] = arabinose induction (level): Low, raw OD600 reference: median of DMSO wells 0.227, cell-free background 0.041
[13] = arabinose 100 nM, raw OD600 reference: median of DMSO wells 0.413, cell-free background 0.052
[14] = arabinose 10000000 nM, raw OD600 reference: median of DMSO wells […], cell-free background 0.052

Compound	growth [1]	growth (E. coli TESEC Mtb Alr [2]; [4])	growth (E. coli TESEC Mtb Alr [2]; [5])	growth (E. coli TESEC Mtb Alr [2]; [6])	growth (E. coli TESEC Mtb Alr [2]; [7])	growth (E. coli TESEC Mtb Alr [2]; [8])	growth (E. coli TESEC Mtb Asd; [9])	growth (E. coli TESEC Mtb Asd; [10])	growth (E. coli TESEC Mtb DapB; [11])	growth (E. coli TESEC Mtb DapB; [12])	growth (E. coli TESEC Mtb Alr [3]; [13])	growth (E. coli TESEC Mtb Alr [3]; [14])
OC(CCN1CCCCC1)(c1ccccc1)C1CC2C=CC1C2 (centres undefined) [Biperiden hydrochloride]	0.23 ± 0.031	0.284 ± 0.0095	0.275 ± 0.0046	0.226 ± 0.03	0.155 ± 0.0033	0.154 ± 0.0039	0.194 ± 0.045	0.38 ± 0.094	0.159 ± 0.012	0.174 ± 0.016	0.415 ± 0.011	0.359 ± 0.035
C#C[C@]1(O)CC[C@H]2[C@@H]3CCc4cc(O)ccc4[C@H]3CC[C@@]21C [Ethinylestradiol]	0.0556 ± 0.00079	0.0489 ± 0.0023	0.0421 ± 0.00055	0.0506 ± 0.0016	0.0444 ± 0.00061	0.05593 ± 0.00015	0.112 ± 0.017	0.0911 ± 0.062	0.0856 ± 0.007	0.0703 ± 0.0015	0.303 ± 0.024	0.0705 ± 0.016
COC(=O)Nc1nc2cc(Sc3ccccc3)ccc2[nH]1 [Fenbendazole]	0.233 ± 0.0041	0.273 ± 0.022	0.273 ± 0.012	0.189 ± 0.012	0.195 ± 0.057	0.144 ± 0.0032	0.382 ± 0.11	0.434 ± 0.018	0.2 ± 0.013	0.252 ± 0.041	0.421 ± 0.0066	0.352 ± 0.025
Nc1nc2ccc(OC(F)(F)F)cc2s1 [Riluzole hydrochloride]	0.176 ± 0.007	0.188 ± 0.0051	0.255 ± 0.0058	0.212 ± 0.007	0.262 ± 0.016	0.194 ± 0.0031	0.388 ± 0.01	0.208 ± 0.02	0.241 ± 0.005	0.241 ± 0.0089	0.415 ± 0.014	0.419 ± 0.0084
Nc1ccn([C@H]2CC[C@@H](CO)O2)c(=O)n1 [Zalcitabine]	0.246 ± 0.0044	0.2977 ± 0.0013	0.279 ± 0.014	0.198 ± 0.035	0.172 ± 0.0063	0.1518 ± 0.00067	0.288 ± 0.037	0.407 ± 0.035	0.204 ± 0.015	0.24 ± 0.04	0.409 ± 0.016	0.353 ± 0.02
CC(Cc1cccc(C(F)(F)F)c1)NCCOC(=O)c1ccccc1 (centres undefined) [Benfluorex]	0.174 ± 0.0053	0.15 ± 0.094	0.163 ± 0.0039	0.209 ± 0.0022	0.0479 ± 0.0001	0.0634 ± 0.0014	0.163 ± 0.014	0.153 ± 0.0072	0.149 ± 0.0064	0.1621 ± 0.00032	0.411 ± 0.01	0.0607 ± 0.0052
COc1cc(C(=O)NCc2ccc(OCCN(C)C)cc2)cc(OC)c1OC [Trimethobenzamide hydrochloride]	0.2204 ± 0.0014	0.295 ± 0.0097	0.254 ± 0.011	0.201 ± 0.017	0.158 ± 0.0074	0.159 ± 0.0019	0.227 ± 0.059	0.385 ± 0.015	0.203 ± 0.021	0.253 ± 0.018	0.412 ± 0.005	0.354 ± 0.022
COC(=O)C1=C(C)NC(C)=C(C(=O)OC)C1c1ccccc1[N+](=O)[O-] [Nifedipine]	0.0488 ± 0.00049	0.144 ± 0.0021	0.2006 ± 0.0018	0.136 ± 0.0053	0.0952 ± 0.0041	0.149 ± 0.0044	0.0844 ± 0.0011	0.0795 ± 0.0099	0.155 ± 0.018	0.216 ± 0.069	0.39 ± 0.0088	0.21 ± 0.039
CN1CCN(C(c2ccccc2)c2ccccc2)CC1 [Cyclizine hydrochloride]	0.216 ± 0.0082	0.278 ± 0.011	0.256 ± 0.0077	0.188 ± 0.025	0.142 ± 0.013	0.142 ± 0.0021	0.173 ± 0.0089	0.31 ± 0.039	0.168 ± 0.0017	0.196 ± 0.0017	0.41 ± 0.011	0.325 ± 0.0044
CCOC(=O)/C=C(C)/C=C/C=C(C)/C=C/c1c(C)cc(OC)c(C)c1C [Etretinate]	0.242 ± 0.0089	0.308 ± 0.015	0.257 ± 0.011	0.211 ± 0.0087	0.161 ± 0.0097	0.151 ± 0.0019	0.257 ± 0.042	0.341 ± 0.025	0.1575 ± 0.0014	0.186 ± 0.0064	0.41 ± 0.0092	0.344 ± 0.014
N[C@@H]1CCCCN(c2c(F)cc3c(=O)c(C(=O)O)cn(C4CC4)c3c2Cl)C1 [Besifloxacin hydrochloride]	0.04153 ± 0.00035	0.0427 ± 0.002	0.0401 ± 0.00026	0.0447 ± 0.0037	0.0402 ± 0.00095	0.0414 ± 0.0011	0.0501 ± 0.0019	0.0463 ± 0.00069	0.0491 ± 0.0014	0.0491 ± 0.001	0.05447 ± 0.00045	0.053 ± 0.0011
NS(=O)(=O)c1cc(C(=O)O)cc(N2CCCC2)c1Oc1ccccc1 [Piretanide]	0.243 ± 0.0085	0.28 ± 0.0043	0.278 ± 0.0094	0.22 ± 0.025	0.202 ± 0.0072	0.134 ± 0.0051	0.405 ± 0.0083	0.4 ± 0.034	0.21 ± 0.029	0.245 ± 0.025	0.4122 ± 0.0034	0.341 ± 0.0064
O=C(CCCN1CC=C(n2c(=O)[nH]c3ccccc32)CC1)c1ccc(F)cc1 [Droperidol]	0.178 ± 0.0085	0.241 ± 0.005	0.225 ± 0.0067	0.175 ± 0.014	0.105 ± 0.0018	0.152 ± 0.0037	0.205 ± 0.056	0.359 ± 0.058	0.184 ± 0.015	0.206 ± 0.029	0.409 ± 0.0085	0.276 ± 0.0059
CCN(CC)CCOC(=O)C(c1ccccc1)c1ccccc1 [Adiphenine hydrochloride]	0.222 ± 0.0088	0.309 ± 0.033	0.252 ± 0.004	0.168 ± 0.0062	0.14 ± 0.0034	0.142 ± 0.0034	0.197 ± 0.033	0.382 ± 0.069	0.165 ± 0.0095	0.223 ± 0.046	0.414 ± 0.0051	0.313 ± 0.051
Nc1ccc(/N=N/c2ccccc2)c(N)n1 [Phenazopyridine hydrochloride]	0.152 ± 0.0064	0.172 ± 0.0075	0.251 ± 0.0051	0.144 ± 0.0084	0.184 ± 0.0075	0.16 ± 0.009	0.255 ± 0.039	0.22 ± 0.016	0.196 ± 0.01	0.189 ± 0.022	0.414 ± 0.0063	0.301 ± 0.021
Nc1ncnc2c1ncn2[C@@H]1O[C@H](CO)[C@@H](O)[C@@H]1O [Vidarabine]	0.206 ± 0.012	0.273 ± 0.022	0.243 ± 0.011	0.145 ± 0.0058	0.148 ± 0.0035	0.138 ± 0.004	0.36 ± 0.077	0.383 ± 0.0057	0.171 ± 0.03	0.21 ± 0.048	0.429 ± 0.012	0.306 ± 0.0082
CO/N=C(\C(=O)N[C@@H]1C(=O)N2C(C(=O)O)=C(COC(N)=O)CS[C@H]12)c1ccco1 [Cefuroxime sodium salt]	0.0579 ± 0.0016	0.0404 ± 0.0013	0.0396 ± 0.00059	0.0725 ± 0.0027	0.0701 ± 0.0021	0.115 ± 0.0014	0.213 ± 0.0073	0.232 ± 0.0044	0.229 ± 0.013	0.16 ± 0.009	0.04693 ± 0.0004	0.169 ± 0.024
